Test results: PMC7862700, “An all-to-all approach to the identification of sequence-specific readers for epigenetic DNA modifications on cytosine”

Experiments:
Experiment in all cases: DAPPL (digital affinity profiling via proximity ligation, sequencing); 10 mM Tris-HCl pH 7.5, 50 mM NaCl, 1 mM DTT, 4% glycerol, room temperature, 30 min; GST-TFs on glutathione beads, 16-mer random dsDNA library, 0.1% formaldehyde crosslink after washing; high values mean tight binding
Conditions in all cases: protein: recombinant; tags: N-terminal GST; dsDNA, one strand shown
ERF = molecular target: T1, ERF (Homo sapiens, UniProt P50548 1-548)
T1 sequence: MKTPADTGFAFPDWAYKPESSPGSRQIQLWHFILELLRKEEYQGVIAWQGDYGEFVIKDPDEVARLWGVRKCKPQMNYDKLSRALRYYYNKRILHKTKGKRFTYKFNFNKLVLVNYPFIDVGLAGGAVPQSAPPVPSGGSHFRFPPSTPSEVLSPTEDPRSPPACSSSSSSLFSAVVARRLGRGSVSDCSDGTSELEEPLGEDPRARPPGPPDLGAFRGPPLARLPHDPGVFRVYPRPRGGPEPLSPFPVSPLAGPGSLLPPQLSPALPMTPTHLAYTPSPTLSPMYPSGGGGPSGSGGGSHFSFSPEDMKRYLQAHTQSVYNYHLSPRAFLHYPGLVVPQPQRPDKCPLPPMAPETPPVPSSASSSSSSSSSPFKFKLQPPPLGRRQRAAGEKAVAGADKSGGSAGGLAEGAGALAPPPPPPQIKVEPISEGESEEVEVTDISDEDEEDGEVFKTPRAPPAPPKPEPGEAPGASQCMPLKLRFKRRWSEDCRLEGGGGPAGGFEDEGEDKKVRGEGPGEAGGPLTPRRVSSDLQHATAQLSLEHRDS
Outline: (§1)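 Binding signal is given per hexamer as its read frequency for a factor divided by its frequency in the tag-only sample. GST-fused human transcription factors were expressed in yeast, captured on glutathione beads, barcoded with DNA and pooled with that sample, then incubated with 200 nmole of a 16-mer random double-stranded DNA library in Tris/NaCl/DTT/glycerol buffer for 30 min at room temperature. The pools were then washed, crosslinked, proximity-ligated, amplified by PCR and sequenced on an Illumina NextSeq500.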

ETV3L = molecular target: T2, ETV3L (Homo sapiens, UniProt Q6ZN32 1-361)
T2 sequence: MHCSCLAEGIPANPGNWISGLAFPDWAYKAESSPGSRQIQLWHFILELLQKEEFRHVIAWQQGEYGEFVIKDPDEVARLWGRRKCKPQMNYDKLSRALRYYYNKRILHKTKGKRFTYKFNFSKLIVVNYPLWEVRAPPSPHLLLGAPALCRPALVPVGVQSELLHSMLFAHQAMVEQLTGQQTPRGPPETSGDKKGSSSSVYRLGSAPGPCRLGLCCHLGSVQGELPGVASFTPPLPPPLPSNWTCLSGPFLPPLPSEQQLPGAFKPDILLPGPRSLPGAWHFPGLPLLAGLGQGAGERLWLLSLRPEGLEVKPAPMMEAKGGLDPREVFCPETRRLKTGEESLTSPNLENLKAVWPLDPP
Outline: as §1

ETS2 = molecular target: T3, ETS2 (Homo sapiens, UniProt P15036 1-469)
T3 sequence: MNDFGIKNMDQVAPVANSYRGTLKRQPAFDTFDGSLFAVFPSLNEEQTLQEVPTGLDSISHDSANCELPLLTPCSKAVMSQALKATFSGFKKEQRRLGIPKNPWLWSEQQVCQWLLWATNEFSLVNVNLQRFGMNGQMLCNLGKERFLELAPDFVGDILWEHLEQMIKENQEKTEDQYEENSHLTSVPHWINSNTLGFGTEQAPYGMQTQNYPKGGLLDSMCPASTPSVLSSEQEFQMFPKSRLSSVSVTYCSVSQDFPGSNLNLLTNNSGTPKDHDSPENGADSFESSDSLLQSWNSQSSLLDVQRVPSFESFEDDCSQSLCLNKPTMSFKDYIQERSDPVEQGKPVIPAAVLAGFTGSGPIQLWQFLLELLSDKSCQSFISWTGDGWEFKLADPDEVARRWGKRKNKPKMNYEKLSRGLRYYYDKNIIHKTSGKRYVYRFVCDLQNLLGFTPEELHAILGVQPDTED
Outline: as §1

SPDEF = molecular target: T4, SPDEF (Homo sapiens, UniProt O95238 1-335)
T4 sequence: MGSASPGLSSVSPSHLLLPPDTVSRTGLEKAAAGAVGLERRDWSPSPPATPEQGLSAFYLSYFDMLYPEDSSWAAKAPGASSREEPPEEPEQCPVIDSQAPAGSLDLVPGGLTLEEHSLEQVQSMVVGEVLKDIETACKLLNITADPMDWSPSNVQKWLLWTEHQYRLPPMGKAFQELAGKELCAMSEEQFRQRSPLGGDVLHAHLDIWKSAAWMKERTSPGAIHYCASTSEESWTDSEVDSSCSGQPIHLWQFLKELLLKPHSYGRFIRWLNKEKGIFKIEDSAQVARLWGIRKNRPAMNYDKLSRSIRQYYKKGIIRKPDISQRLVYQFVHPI
Outline: as §1

ETV7 = molecular target: T5, ETV7 (Homo sapiens, UniProt Q9Y603 1-341)
T5 sequence: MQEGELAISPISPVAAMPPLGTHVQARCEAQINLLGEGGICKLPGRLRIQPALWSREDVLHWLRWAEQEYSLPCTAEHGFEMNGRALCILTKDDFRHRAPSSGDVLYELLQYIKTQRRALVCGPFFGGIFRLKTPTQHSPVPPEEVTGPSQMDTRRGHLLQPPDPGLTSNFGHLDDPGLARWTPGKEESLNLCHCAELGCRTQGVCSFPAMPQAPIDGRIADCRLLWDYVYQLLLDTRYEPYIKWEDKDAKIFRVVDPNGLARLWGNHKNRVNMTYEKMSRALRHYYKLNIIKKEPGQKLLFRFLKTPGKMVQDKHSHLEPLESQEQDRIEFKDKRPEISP
Outline: as §1

ETV3 = molecular target: T6, ETV3 (Homo sapiens, UniProt P41162-2 1-143)
T6 sequence: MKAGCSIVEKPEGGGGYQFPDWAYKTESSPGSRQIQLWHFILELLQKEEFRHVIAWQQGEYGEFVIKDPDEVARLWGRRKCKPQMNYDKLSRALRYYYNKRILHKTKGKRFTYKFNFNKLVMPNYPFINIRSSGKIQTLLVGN
Outline: as §1

ETV6 = ETV6 (Homo sapiens, UniProt P41212 1-452)
Sequence of ETV6 (P41212 whole entry): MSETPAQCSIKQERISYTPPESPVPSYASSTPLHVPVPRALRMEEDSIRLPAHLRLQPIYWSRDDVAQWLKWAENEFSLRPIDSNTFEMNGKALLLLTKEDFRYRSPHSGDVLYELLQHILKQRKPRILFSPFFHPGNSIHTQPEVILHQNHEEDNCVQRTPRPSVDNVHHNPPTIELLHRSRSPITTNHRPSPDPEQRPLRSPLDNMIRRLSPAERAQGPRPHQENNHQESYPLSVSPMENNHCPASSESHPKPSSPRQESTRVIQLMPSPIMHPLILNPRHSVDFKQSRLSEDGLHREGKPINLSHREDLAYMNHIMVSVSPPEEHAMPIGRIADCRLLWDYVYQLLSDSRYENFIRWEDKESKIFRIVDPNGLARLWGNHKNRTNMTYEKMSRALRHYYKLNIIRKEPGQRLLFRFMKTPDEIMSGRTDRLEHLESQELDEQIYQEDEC
Outline: as §1

Sequence | binding signal (ERF) | binding signal (ETV3L) | binding signal (ETS2) | binding signal (SPDEF) | binding signal (ETV7) | binding signal (ETV3) | binding signal (ETV6)
GCTTGG | 1.18 fold enrichment (6-mer frequency, TF over GST control) | 1.01 fold enrichment (6-mer frequency, TF over GST control) | 1.14 fold enrichment (6-mer frequency, TF over GST control) | 1.08 fold enrichment (6-mer frequency, TF over GST control) | 1.13 fold enrichment (6-mer frequency, TF over GST control) | 1.02 fold enrichment (6-mer frequency, TF over GST control) | 1.13 fold enrichment (6-mer frequency, TF over GST control)
GTGCTA | 1.02 fold enrichment (6-mer frequency, TF over GST control) | 1.04 fold enrichment (6-mer frequency, TF over GST control) | 1.13 fold enrichment (6-mer frequency, TF over GST control) | 1.12 fold enrichment (6-mer frequency, TF over GST control) | 1 fold enrichment (6-mer frequency, TF over GST control) | 1.11 fold enrichment (6-mer frequency, TF over GST control) | 
CGAGTT | 1.08 fold enrichment (6-mer frequency, TF over GST control) | 1.16 fold enrichment (6-mer frequency, TF over GST control) | 1.07 fold enrichment (6-mer frequency, TF over GST control) | 1.02 fold enrichment (6-mer frequency, TF over GST control) | 1.08 fold enrichment (6-mer frequency, TF over GST control) | 1.12 fold enrichment (6-mer frequency, TF over GST control) | 1.13 fold enrichment (6-mer frequency, TF over GST control)
CATGTA | 1.2 fold enrichment (6-mer frequency, TF over GST control) | 1.16 fold enrichment (6-mer frequency, TF over GST control) | 1.04 fold enrichment (6-mer frequency, TF over GST control) | 1.13 fold enrichment (6-mer frequency, TF over GST control) | 1.05 fold enrichment (6-mer frequency, TF over GST control) | 1.18 fold enrichment (6-mer frequency, TF over GST control) | 1.04 fold enrichment (6-mer frequency, TF over GST control)
GGCCTC | 1.12 fold enrichment (6-mer frequency, TF over GST control) | 1.12 fold enrichment (6-mer frequency, TF over GST control) | 1.09 fold enrichment (6-mer frequency, TF over GST control) | 1.08 fold enrichment (6-mer frequency, TF over GST control) | 1.05 fold enrichment (6-mer frequency, TF over GST control) | 1.1 fold enrichment (6-mer frequency, TF over GST control) | 1.09 fold enrichment (6-mer frequency, TF over GST control)
AGCTAA | 1.1 fold enrichment (6-mer frequency, TF over GST control) | 1.05 fold enrichment (6-mer frequency, TF over GST control) | 1.15 fold enrichment (6-mer frequency, TF over GST control) | 1.02 fold enrichment (6-mer frequency, TF over GST control) | 1.1 fold enrichment (6-mer frequency, TF over GST control) | 1.1 fold enrichment (6-mer frequency, TF over GST control) | 
GCACGA | 1.13 fold enrichment (6-mer frequency, TF over GST control) | 1 fold enrichment (6-mer frequency, TF over GST control) | 1.03 fold enrichment (6-mer frequency, TF over GST control) | 1 fold enrichment (6-mer frequency, TF over GST control) | 1.19 fold enrichment (6-mer frequency, TF over GST control) | 1.1 fold enrichment (6-mer frequency, TF over GST control) | 1.06 fold enrichment (6-mer frequency, TF over GST control)
TTGAAC | 1.16 fold enrichment (6-mer frequency, TF over GST control) | 1.17 fold enrichment (6-mer frequency, TF over GST control) | 1.17 fold enrichment (6-mer frequency, TF over GST control) | 1.06 fold enrichment (6-mer frequency, TF over GST control) | 1.18 fold enrichment (6-mer frequency, TF over GST control) | 1.14 fold enrichment (6-mer frequency, TF over GST control) | 1.1 fold enrichment (6-mer frequency, TF over GST control)
